Assay results from PubChem BioAssay AID2315 (National Center for Advancing Translational Sciences (NCATS), 2010).
Values joined by “and” are separate entries in the source; they are usually repeats but may differ in a detail not shown here. Equal entries are not always repeated. Screen size: about 290,000 compounds; about 27,000 (9.3%) were called active. Rule as the data show it: active = inhibition mostly above about 28% (no sharp cut-off); inactive = mostly below about 43%. Shown is part of a subset that was picked to be rich in actives.

Assay: A qHTS for Small Molecule Inhibitors of Shiga Toxin; also: 0% is about no effect
Conditions: Vero cells, Shiga toxin protein synthesis inhibition reporter; at 38.7 µM, hits give high values

Structure (SMILES) | inhibition
CCOC(=O)C1CCCN(S(=O)(=O)c2ccc(-n3cnnn3)c(C)c2)C1 (stereo not drawn) | -3% (inactive)
C/C(=N\Nc1nc(Nc2ccccc2)nc(N2CCOCC2)n1)c1cccs1 | -5.79% (inactive)
Cn1cc(CNC(=O)c2ccc(OC3CCN(Cc4ccccn4)CC3)cc2)cn1 | 4.02% (inactive)
Cc1cccc(-c2nc3ccc(C(=O)NCCN4CCN(C)CC4)cc3nc2-c2cccc(C)c2)c1 | -22.4% (inactive)
COc1ccc(OC)c(NC(=S)N2CCc3ccccc3C2)c1 | 46.8% (active)
CCCSc1nc2sc3c(c2c(=O)n1-c1ccc(OC)cc1)CCN(C)C3 | -19% (inactive)
O=C(Nc1ccccc1C(=O)Nc1ccncc1)c1ccc([N+](=O)[O-])cc1 | -5.25% (inactive)
CC(OC(=O)c1ccccc1N1C(=O)C2C3CCC(C3)C2C1=O)C(=O)c1ccccc1 (stereo not drawn) | 5.16% (inactive)
CC(C)CCn1cnc2c1c(=O)n(CC(=O)NC(N)=O)c(=O)n2Cc1ccccc1 | 6.66% (inactive)
O=C(/C=C/c1ccc2c(c1)OCO2)NCc1ccc(F)cc1 | 26.5% (inactive)
Cc1cc(C)cc(NS(=O)(=O)Cc2ccccc2)c1 | 40.6% (inactive)
CC(=O)Nc1ccc(NC(=O)CC2CCCC2)cc1 | 48.2% (active)
Cc1ccc(NNC(=O)c2cccs2)cc1Cl | 22.1% (inactive)
Cc1cccc(C(=O)Nc2ccccc2-c2nnn(CC(=O)Nc3ccc4c(c3)OCCO4)n2)c1 | -7.74% (inactive)
CCn1c(SCc2cccc(C(=O)O)c2)nnc1-c1ccc(Cl)cc1 | 7.08% (inactive)
COC(=O)c1cc(NS(=O)(=O)c2ccc3c(c2)c(=O)n(C)c(=O)n3C)cc(C(=O)OC)c1 | -1.69% (inactive)
CCC(C(=O)NCCC(C)C)N(Cc1ccccc1Cl)C(=O)c1snc(C(N)=O)c1N (stereo not drawn) | -5.11% (inactive)
CN(CC(=O)NCc1ccc(Cl)cc1)S(=O)(=O)c1cccs1 | 45.6% (inactive)
CCOC(=O)CC1COCCN1C(=O)c1cc(COc2ccc(F)c(F)c2)on1 (stereo not drawn) | 72.8% (active)
C/C(=N\NC(=O)CNC(=O)C(c1ccccc1)c1ccccc1)c1ccc(C)cc1 | -1.4% (inactive)
Cc1ccc(C)c(N2CCN(S(=O)(=O)c3c(C)[nH]c(C)c3C(=O)N3CCCC3)CC2)c1 | 3.26% (inactive)

Structure (SMILES) | inhibition
COC(=O)c1ccc(CNC(=O)C2CCC(=O)N(Cc3cccc(F)c3)C2)cc1 (stereo not drawn) | -2.68% (inactive)
Cc1ccc2nc(-c3ccc(Br)cc3)cn2c1 | 23.9% (active)
COc1ccc(NC(=O)c2ccccc2[N+](=O)[O-])cc1OC | 9.2% (inactive)
CC(C)(C)C(=O)Nc1ccc(-c2cn3cccnc3n2)cc1 | 32.2% (inactive)
Cc1cc2cc3c(N)[nH]nc3nc2cc1C | 40.9% (active)
O=C(O)CS/C(=C\c1ccc(F)cc1)c1nc2ccccc2s1 | 121% (active)
Cn1c(NC(=O)c2ccccc2)nc2ccccc21 | 43.5% (active)
Cc1ccc(CSc2nc(-c3ccccc3)c(C#N)c(=O)[nH]2)cc1 | 22.6% (inactive)
C[C@H]1CCC(=O)N([C@H](CSc2ccccc2)Cc2ccccc2)CC1 | 6.56% (inactive)
O=C(N/N=C/c1ccc2c(c1)OCO2)c1ccc(Cn2cc([N+](=O)[O-])cn2)o1 | 39.5% (active)
COc1ccc(C(=O)COC(=O)c2ccc3ccccc3n2)cc1 | 28.4% (inactive)
CC(NCC(=O)Nc1cc(Cl)cc(Cl)c1)c1ccccc1 (stereo not drawn) | -4.69% (inactive)
S=C(NCCC1=CCCCC1)Nc1ccccc1 | 72.2% (active)
COc1cc(S(=O)(=O)N2CCN=C2c2ccccc2)ccc1Cl | -4.87% (inactive)
Oc1ccccc1C1=NN(c2ccccc2)C(c2ccccc2)C1 (stereo not drawn) | 55.6% (active)
Cc1cnc(NC(=O)CSc2nnc(-c3ccc(Cl)cc3Cl)n2N)s1 | 20.9% (active)
O=C(N/N=C\c1cccnc1)c1cc(-c2ccccc2)nc2c(Cl)cccc12 | -27% (inactive)
CC(C(=O)NCCc1ccc(S(N)(=O)=O)cc1)N1C(=O)CC(C)(C)Sc2ccccc21 (stereo not drawn) | -10.5% (inactive)
O=C(NCCCN1CCCC1=O)C(=O)NCC1OCCN1S(=O)(=O)c1ccc(Br)cc1 (stereo not drawn) | 22.9% (inactive)
CCCCCc1c(C)nc(N2CCN(Cc3ccc4c(c3)OCO4)CC2)[nH]c1=O | 7.82% (inactive)
CCCCCCn1cc(C(=O)O)c(=O)c2cc(F)c(N3CCCCC3)cc21 | 33.7% (inactive)

Structure (SMILES) | inhibition
O=C(N/N=C/c1cc(Cl)cc([N+](=O)[O-])c1O)C(O)(c1ccccc1)c1ccccc1 | -2.27% (inactive)
COC(=O)CN1C(=O)[C@H]2[C@@H](/C=C/c3ccccc3)N3C(=O)CN(Cc4ccccc4)C(=O)[C@@]3(Cc3ccccc3)[C@H]2C1=O | -2.54% (inactive)
O=C(NC(Cc1c[nH]c2ccccc12)C(=O)N/N=C/c1ccc(Br)cc1)c1cccs1 (stereo not drawn) | -8.84% (inactive)
Cc1c(CC(=O)NCC(=O)NCC(=O)O)c(=O)oc2cc3oc4c(c3cc12)CCCC4 | 2.91% (inactive)
O=C(Oc1ccc(-c2nc(-c3ccccn3)no2)cc1)c1ccccc1 | 33% (active)
COc1cc(OC)c2c(c1C(CCN1CCCCC1)c1ccc(N(C)C)cc1)OC(=O)CC2c1ccc(N(C)C)cc1 (stereo not drawn) | -7.65% (inactive)
CN(Cc1ccccc1)C(=O)c1ccc(NC2=NC3CS(=O)(=O)CC3S2)cc1 (stereo not drawn) | -3% (inactive)
Cc1ccc(CNC(=O)C2(C(F)(F)F)C/C(=C\Cc3ccccc3)CCCO2)o1 (stereo not drawn) | -4.26% (inactive) and 0.0699% (inactive)
COc1cccc(CC2(CO)CCCN(CC3=Cc4cc(OC)ccc4OC3)C2)c1 (stereo not drawn) | -9.4% (inactive)
CN1CCC(=O)N([C@H](CO)Cc2ccccc2)CC1 | -4.98% (inactive)
CCCCCn1c(=O)[nH]c2cc(C(=O)NCCCN3CCCCC3C)ccc2c1=O (stereo not drawn) | -23.9% (inactive)
NC(=O)N1CCc2ccccc21 | -9.66% (inactive)
CC(CN1CCOCC1)OC(=O)c1ccc(Cl)cc1Cl (stereo not drawn) | 38.1% (inactive)
Cc1ccc(CSCC2Nc3ccc(C(=O)N4CCN(c5ccc(F)cc5)CC4)cc3NC2=O)cc1 (stereo not drawn) | 13.1% (inactive)
Cc1cc(-c2ccc(C)c(S(=O)(=O)NC(C)Cc3ccco3)c2)on1 (stereo not drawn) | -1.68% (inactive)
O=C(Cn1nc(C(=O)O)c2ccccc2c1=O)Nc1ccc(F)cc1 | -3.59% (inactive)
CCOc1cccc(/C=N/N2C(=O)CSC2=S)c1O | 38% (active)
Cc1ccc(C)c(N2CCN(C(=O)CCCn3c(=O)c4cccn4c4cccnc43)CC2)c1 | -8.84% (inactive)
Cc1ccccc1CSc1nnc(-c2ccccn2)n1N | 62.4% (active)
CC(=O)Nc1ccc(S(=O)(=O)N2N=NC3C2C2CC4C3(CN(C(=O)OC(C)(C)C)S4(=O)=O)O2)cc1 (stereo not drawn) | 19.4% (inactive)
Cc1ccc(N2C(=O)C3C4C=CC(CC4)C3C2=O)cc1Cl (stereo not drawn) | 6.23% (inactive)
